Hit rate of the full screen: of about 100,000 compounds, about 4,200 (4.2%) were called active.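 How the source made its calls: active means single-dose well whose peak fluorescence ratio is a statistical outlier from its plate by either plate-standardised score or position-corrected B-score; inactive means the rest.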 What follows is part of a selection rich in actives, with near analogues and random picks from the rest.
The compounds below were run against Voltage-dependent T-type calcium channel subunit alpha-1H (Homo sapiens) (UniProt O95180) (assay: Cav3.2 calcium influx blockers – cell-based, Fluo-4 calcium fluorescence, FDSS, MLSMR library, primary screen (AID 449739)). Settings: Cav3.2-expressing cells, at 10 µM, hits give low values.
Chain of Voltage-dependent T-type calcium channel subunit alpha-1H (Homo sapiens) (O95180 whole entry, looked up): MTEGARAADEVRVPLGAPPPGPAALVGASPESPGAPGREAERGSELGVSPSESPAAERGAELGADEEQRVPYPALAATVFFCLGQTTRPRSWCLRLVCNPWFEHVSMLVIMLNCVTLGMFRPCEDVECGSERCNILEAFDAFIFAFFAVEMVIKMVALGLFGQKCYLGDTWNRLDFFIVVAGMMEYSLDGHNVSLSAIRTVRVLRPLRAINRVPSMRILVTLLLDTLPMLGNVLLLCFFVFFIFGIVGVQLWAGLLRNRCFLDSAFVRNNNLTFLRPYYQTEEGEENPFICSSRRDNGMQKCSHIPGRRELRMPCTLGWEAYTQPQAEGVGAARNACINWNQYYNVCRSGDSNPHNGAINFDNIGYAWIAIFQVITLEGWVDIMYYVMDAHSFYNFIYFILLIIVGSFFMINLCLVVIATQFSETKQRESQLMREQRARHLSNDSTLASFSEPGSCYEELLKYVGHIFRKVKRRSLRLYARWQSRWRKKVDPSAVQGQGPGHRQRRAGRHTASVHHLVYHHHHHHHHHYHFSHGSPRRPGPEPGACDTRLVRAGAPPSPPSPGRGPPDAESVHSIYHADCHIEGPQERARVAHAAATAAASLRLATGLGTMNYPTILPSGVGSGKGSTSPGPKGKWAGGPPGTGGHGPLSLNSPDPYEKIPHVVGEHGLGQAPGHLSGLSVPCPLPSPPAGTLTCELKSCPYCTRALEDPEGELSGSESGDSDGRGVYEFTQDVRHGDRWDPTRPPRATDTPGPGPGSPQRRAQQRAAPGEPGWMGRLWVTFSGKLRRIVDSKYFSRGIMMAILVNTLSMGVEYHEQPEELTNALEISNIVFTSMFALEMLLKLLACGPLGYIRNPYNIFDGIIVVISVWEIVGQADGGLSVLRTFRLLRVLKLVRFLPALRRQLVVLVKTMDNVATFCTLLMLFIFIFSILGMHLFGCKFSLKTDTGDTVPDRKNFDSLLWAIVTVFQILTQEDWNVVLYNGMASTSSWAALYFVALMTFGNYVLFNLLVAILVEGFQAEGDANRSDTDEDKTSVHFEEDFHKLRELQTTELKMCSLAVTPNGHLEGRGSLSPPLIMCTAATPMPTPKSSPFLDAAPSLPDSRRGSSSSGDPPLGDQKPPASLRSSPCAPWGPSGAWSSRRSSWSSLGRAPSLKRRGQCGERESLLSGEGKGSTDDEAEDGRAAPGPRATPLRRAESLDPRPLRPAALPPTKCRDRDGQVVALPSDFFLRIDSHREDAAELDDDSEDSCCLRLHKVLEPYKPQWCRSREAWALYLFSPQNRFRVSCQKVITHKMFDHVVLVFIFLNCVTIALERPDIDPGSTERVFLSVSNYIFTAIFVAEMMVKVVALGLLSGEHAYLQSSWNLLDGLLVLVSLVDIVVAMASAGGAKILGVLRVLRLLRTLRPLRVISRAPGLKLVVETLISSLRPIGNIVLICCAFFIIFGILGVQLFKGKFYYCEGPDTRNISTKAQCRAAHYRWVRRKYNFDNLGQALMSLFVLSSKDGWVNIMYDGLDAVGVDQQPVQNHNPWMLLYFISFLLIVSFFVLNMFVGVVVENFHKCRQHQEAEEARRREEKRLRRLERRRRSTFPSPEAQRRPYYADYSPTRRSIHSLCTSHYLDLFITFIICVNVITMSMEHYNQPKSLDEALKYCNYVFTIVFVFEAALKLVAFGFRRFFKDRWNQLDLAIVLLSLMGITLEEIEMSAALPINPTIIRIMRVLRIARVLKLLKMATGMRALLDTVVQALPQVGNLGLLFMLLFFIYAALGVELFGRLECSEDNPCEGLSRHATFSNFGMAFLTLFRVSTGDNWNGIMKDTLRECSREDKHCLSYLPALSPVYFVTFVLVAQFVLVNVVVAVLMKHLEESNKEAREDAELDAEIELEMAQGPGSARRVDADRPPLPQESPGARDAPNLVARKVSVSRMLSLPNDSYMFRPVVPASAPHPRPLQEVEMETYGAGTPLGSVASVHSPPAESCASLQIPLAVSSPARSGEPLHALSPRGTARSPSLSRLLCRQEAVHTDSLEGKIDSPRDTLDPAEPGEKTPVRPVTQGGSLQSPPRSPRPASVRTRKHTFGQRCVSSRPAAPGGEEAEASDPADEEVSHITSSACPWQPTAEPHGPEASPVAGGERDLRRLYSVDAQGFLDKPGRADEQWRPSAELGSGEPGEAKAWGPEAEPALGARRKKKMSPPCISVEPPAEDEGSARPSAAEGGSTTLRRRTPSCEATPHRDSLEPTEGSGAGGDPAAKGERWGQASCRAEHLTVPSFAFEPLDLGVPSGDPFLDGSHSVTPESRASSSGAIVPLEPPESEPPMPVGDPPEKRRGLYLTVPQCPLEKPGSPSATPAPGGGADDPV

| Structure (SMILES) | B-score |
| --- | --- |
| COC(=O)C1=C(C)Nc2ncnn2C1c1ccco1 (stereo unspecified) | -0.126 (inactive) |
| Cc1ccc(/C=N\n2c(-c3ccccc3)n[nH]c2=S)s1 | -0.0777 (inactive) |
| Cc1ccnc(N2CCN(C(=O)CSc3nc4ccccc4nc3N3CCCCC3)CC2)c1 | -7.43 (active) |
| Cc1cccc(S(=O)(=O)CC(=O)Nc2nc(-c3ccccc3)cs2)c1 | -8.29 (active) |
| CN1CCN(C(=O)C2=C[C@H](c3ccc4c(c3)OCO4)C[C@H](OCc3ccc(CO)cc3)O2)CC1 | 0.346 (inactive) |
| CCCCC(=O)N/N=C(\C)CC(=O)Nc1cc(Cl)ccc1OC | -2.17 (inactive) |
| COc1ccc2nc(SCC(=O)Nc3c(C)cc(C)cc3C)[nH]c2c1 | -0.844 (inactive) |
| CC(C)=CCc1c(O)c(CC=C(C)C)c2occ(-c3ccc(O)cc3)c(=O)c2c1O | -0.844 (inactive) |
| CCOC(=O)c1cccc(NC(=O)CN(c2ccc(C)cc2)S(=O)(=O)c2c(C)noc2C)c1 | -6.06 (active) |
| COc1ccc(CCNC(=O)C2CC3Cn4c(nc5cc(C)c(C)cc54)C3N2C)cc1 (stereo unspecified) | 0.841 (inactive) |
| CCCCn1c(CN2CCN(CCO)CC2)nc2ccccc21 | 1.86 (inactive) |
| CC(=O)c1ccc(Cc2ncc(C(F)(F)F)cc2Cl)s1 | -0.288 (inactive) |
| CCSc1nnc(-c2cc3c(s2)-c2ccccc2CC3)o1 | 0.187 (inactive) |
| Cc1cccc(NC(=O)CN2CCCN(S(=O)(=O)c3ccc(Br)s3)CC2)c1 | -4.23 (active) |
| CC(C)(C)c1ccc(C(=O)NCCC(=O)NCc2ccco2)cc1 | -0.22 (inactive) |
| Cc1nc(C)c(-c2csc(NCCc3ccccc3)n2)s1 | -6.45 (active) |
| c1ccc2c(CSCc3nc4ccccc4[nH]3)cccc2c1 | -7.7 (active) |
| Cc1ccccc1-c1nnc(SCC(=O)NCc2ccc3c(c2)OCO3)n1C | 0.345 (inactive) |
| Cc1nc(-c2ccc(Cl)cc2)sc1C1(C)CC(c2ccc(Br)cc2)=NO1 (stereo unspecified) | -0.405 (inactive) |
| CC(C)CC(=O)N/C(N)=N/c1nc2ccccc2s1 | -4.05 (active) |
| Cc1nnc(SCC(=O)N2CCc3ccccc3C2)s1 | 0.719 (inactive) |
| CC(C)C(c1nnnn1C1CCCC1)N1CCN(c2ccccc2F)CC1 (stereo unspecified) | -2.85 (inactive) |
| CC(C)C(=O)N1CCC2(CC1)Oc1ccc(F)cc1C(=O)C21CC(c2ccccc2)=NO1 (stereo unspecified) | -0.517 (inactive) |

| Structure (SMILES) | B-score |
| --- | --- |
| O=Cc1c(N2CCN(c3cccc(Cl)c3)CC2)nc2ccccn2c1=O | -1.81 (inactive) |
| COC(=O)CCCC1=CC2=C(c3ccccc3)C(=O)C(C)(OC(=O)C3CCCC3)C(=O)C2=CN1c1ccc(OC)cc1 (stereo unspecified) | 0.00545 (inactive) |
| O=C1CCC(=O)N(O)CCCCCNC(=O)CCC(=O)N(O)CCCCCNC(=O)CCC(=O)N(O)CCCCCN1 | 0.127 (inactive) |
| CCOC(=O)c1cccc(NC(=O)c2ccc(F)cc2F)c1 | 0.631 (inactive) |
| COc1ccc(NC(=O)Cn2c(-c3ccc(OC)cc3)cn(-c3ccc(C)cc3)c2=O)cc1 | -4.33 (active) |
| Cc1cccc(OCCCC(=O)Nc2ccc(S(=O)(=O)N3CCCC3)cc2)c1 | -4.11 (inactive) |
| CCn1nc(C)c(NC(=O)/C=C/c2ccc(OC)c(COc3ccc(Br)cc3)c2)c1C | -3.94 (active) |
| Cc1ccc(-c2nn(-c3ccccc3)cc2/C=N/NC(=O)c2ccc3c(c2)OCO3)cc1 | -3.75 (inactive) |
| CNC(=O)c1csc(-c2ccccc2)n1 | 0.414 (inactive) |
| C=CCSc1nnc2c(n1)-c1cccc3cccc-2c13 | 0.673 (inactive) |
| CN(c1ccc(C(=O)NCc2ccccn2)cc1)S(C)(=O)=O | 0.091 (inactive) |
| CC(C)C(=O)Nc1cccc(NC(=S)NC(=O)C(c2ccccc2)c2ccccc2)c1 | -5.49 (active) |
| O=C(O)/C=C/C(=O)Nc1ccc(F)cc1F | 0.769 (inactive) |
| O=C(O)C1CC=C(Cl)CC1C(=O)NCc1ccccc1 (stereo unspecified) | 0.671 (inactive) |
| COC(C[C@H](O)CC(=O)COCc1ccccc1)OC | 0.759 (inactive) |
| Cc1cccc(N2CCN(C(=O)CN(C)S(=O)(=O)c3ccc4c(c3)CCC(=O)N4)CC2)c1C | 1.04 (inactive) |
| O=C(Nc1ccccc1)c1cccnc1Nc1ccccc1 | 0.697 (inactive) |
| O=C(O)C1=C[C@H](c2cccs2)C[C@H](OCCCCO)O1 | 0.408 (inactive) |
| CNC(=O)c1ccc2nc(NC(C)=O)sc2c1 | 1.09 (inactive) |
| COc1cc(/C=C/CO)cc(OC)c1O[C@@H]1O[C@H](CO)[C@@H](O)[C@H](O)[C@H]1O | 0.144 (inactive) |
| Clc1ccc(COn2c(-c3ccc(Cl)cc3Cl)nc3ncccc32)cc1 | -5.63 (active) |
| O=C(N/N=C/c1ccc(O)c(O)c1)C1c2ccccc2Oc2ccccc21 | 1.05 (inactive) |
| C=C1CCN([C@@H](Cc2ccccc2)C(=O)N2CCOCC2)S(=O)(=O)c2ccccc21 | 0.119 (inactive) |

| Structure (SMILES) | B-score |
| --- | --- |
| c1cncc(-c2nnc3n2C2(CCCCC2)Cc2ccccc2-3)c1 | 0.419 (inactive) |
| C#CCNC(=O)C1=C[C@@H](c2ccccc2)[C@H](CCCO)[C@@H](OCC)O1 | 1.09 (inactive) |
| O=C(CCn1c(=O)[nH]c2ccccc2c1=O)NCCCN1CCN(c2cccc(Cl)c2)CC1 | -7.26 (active) |
| O=C(Nc1ccc(N2CCN(C(=O)c3ccccc3)CC2)c(Cl)c1)c1cccnc1 | 1.44 (inactive) |
| CC(C)(C)n1nnnc1C(c1ccc(F)cc1)N1CCN(Cc2ccc3c(c2)OCO3)CC1 (stereo unspecified) | -3.16 (inactive) |
| CCCn1c(C(O)c2cc(OC)ccc2OC)nc2ccccc21 (stereo unspecified) | -1.69 (inactive) |
| Cc1ccc2c(c1)N(CC(=O)N(Cc1ccccn1)Cc1ccco1)C(=O)C(C(C)C)O2 (stereo unspecified) | -6.96 (active) |
| O=C(O)C1CC=CCC1C(=O)Nc1ccccc1C(=O)N1CCN(c2ccccc2)CC1 (stereo unspecified) | 0.0959 (inactive) |
| Cc1onc(-c2ccccc2Cl)c1C(=O)OCC(=O)c1ccccc1 | -0.332 (inactive) |
| Cc1cccc(OCc2nnc(SCc3nc4cc(C(F)(F)F)ccc4c(=O)[nH]3)o2)c1 | -1.8 (inactive) |
| O=C(CSc1nnc(-c2ccccn2)n1-c1ccccc1)Nc1ccc2c(c1)OCO2 | 0.144 (inactive) |
| CC1=C(C)C(=O)OC(C(C)C2CCC3C4CC=C5CC(OC6OC(COC7OC(CO)C(O)C(O)C7O)C(O)C(O)C6O)CC(O)C5(C)C4CCC23C)C1 (stereo unspecified) | -0.348 (inactive) |
| Brc1ccc(C2=CC(c3ccco3)n3ncnc3N2)cc1 (stereo unspecified) | -4.77 (active) |
| COc1cc(NC(=O)c2cncc(-c3ccc(C#N)cc3)c2)cc(C(=O)Nc2cccc(C(F)(F)F)c2)c1 | 0.721 (inactive) |
| CCCCOc1ccc(C(=O)NCc2ccco2)cc1 | -0.276 (inactive) |
| CC1Cc2ccccc2N1C(=O)Cn1cnc2ccccc2c1=O (stereo unspecified) | 0.0523 (inactive) |
| CCOc1ccc(Nc2nc(Cc3nnc(SCC(=O)NC4CCCC4)n3C)cs2)cc1 | -0.148 (inactive) |
| CN(C(=O)CC(NC(=O)c1ccccc1)(c1ccccc1)c1ccccc1)c1ccccc1 | -8.96 (active) |
| CCNC(=S)N1CCN(C(=O)c2ccco2)CC1 | -0.0983 (inactive) |
| CC(C)NC(=O)C(=O)NCCCOC(C)C | 0.568 (inactive) |
| Cc1nn(-c2ccccc2)c(C)c1C(=O)OCC(=O)NC(=O)NC1CCCCC1 | -5.85 (active) |
| CCOc1ccc(-c2nnn(CC(=O)N3CCN(c4ccc(F)cc4)CC3)n2)cc1OCC | 0.122 (inactive) |
| CCOc1ccc(NC(=O)CC2C(=O)N(c3ccccc3)C(=O)N2CCOC)cc1 (stereo unspecified) | 0.221 (inactive) |

| Structure (SMILES) | B-score |
| --- | --- |
| O=C(Nc1cccc(NC(=O)N2CCN(c3ccccc3)CC2)c1)N1CCN(c2ccccc2)CC1 | -6.86 (active) |
| Nn1c(SCC(=O)NC(=O)NC2CCCC2)nnc1-c1ccccc1F | 0.0138 (inactive) |
| Cc1ccc(C(=O)NCCNS(=O)(=O)c2ccccc2)cc1 | 0.965 (inactive) |
| CCc1ccc2ncc(C(=O)c3ccccc3)c(N3CCOCC3)c2c1 | -0.907 (inactive) |
| CC1CN(c2nc(-c3ccccc3)nnc2-c2ccccc2)CC(C)O1 (stereo unspecified) | -0.222 (inactive) |
| C[C@@H]1NC(=O)c2cc([N+](=O)[O-])cc(F)c2NCCC[C@@H](C(N)=O)NC(=O)[C@H](CC(N)=O)NC1=O | 0.0125 (inactive) |
| Cc1ccc(C)c(N2CCN(C(=O)CCCCn3c(=O)[nH]c4ccccc4c3=O)CC2)c1 | -8.03 (active) |
| Cc1cccc(N2C(=O)C3C(c4ccccc4)OC4(C(=O)c5ccccc5C4=O)C3C2=O)c1 (stereo unspecified) | -0.244 (inactive) |
| CCCOc1ccc(NC(=O)C2CCCNC2=O)cc1 (stereo unspecified) | -0.159 (inactive) |
| CCOC(=O)c1cc(NC(=O)c2ccc(Cl)cc2)c(=O)oc1-c1ccccc1 | -0.21 (inactive) |
| COc1cc(OC)c(/C=N/NC(=O)c2ccc([N+](=O)[O-])cc2)cc1Br | -0.234 (inactive) |
| CCCCCCCCCCCCN1[C@@H](CC(C)=O)c2cc(F)cc(F)c2S1(=O)=O | -0.475 (inactive) |
| N#Cc1nc(-c2ccc(OCc3ccccc3)cc2)oc1NCCCN1CCOCC1 | -0.428 (inactive) |
| Cc1cc([N+](=O)[O-])c(NC2CCCCC2)c([N+](=O)[O-])c1 | -0.266 (inactive) |
| Cc1noc(C)c1C(=O)N(CC(=O)NC1CCCC1)Cc1ccccc1F | 0.408 (inactive) |
| O=c1c2ccccc2c(-c2ccc(Br)cc2)nn1Cc1ccccc1 | 0.372 (inactive) |
| COc1ccc(-c2nc3c(s2)CCc2onc(-c4ccc(Br)cc4)c2-3)cc1 | 0.734 (inactive) |
| Nc1ccc(Nc2ccccc2)cc1 | 0.472 (inactive) |
| O=C(c1ccc(-n2cnnn2)cc1)N1CCN(C(c2ccccc2)c2ccccc2)CC1 | -4.29 (active) |
| CC(=O)c1cnn(-c2cc(Oc3ccc(F)cc3)ncn2)c1C | -0.109 (inactive) |
| COc1ccccc1NC(=O)CC(NCCN(C)C)C(=O)O (stereo unspecified) | -0.277 (inactive) |
| CCCCN1C(N)=NC[C@@H]1Cc1ccccc1 | -0.563 (inactive) |
